Results on ten compounds are retold here after PubChem BioAssay (NCI).

About 79,000 compounds went through this panel and 15% of them were active in at least one assay; those are over-represented in the sample as a whole. Unmarked numbers belong to inactive results. The source made the active and inactive calls. No stated cut-off is given here; in the data, active means growth inhibition above about 70%; inactive means the rest.

Assay [1] can be described thus: NCI Yeast Anticancer Drug Screen. Data for the rad50 strain (AID 155).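 Further: 0% = growth of vehicle-only cultures of the same strain.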 Particulars: S. cerevisiae rad50 strain growth inhibition, stronger effect = higher value. Put shortly: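 Relative growth inhibition (compound vs vehicle) was measured in yeast with a defined repair-gene alteration.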
A short description of assay [2]: NCI Yeast Anticancer Drug Screen. Data for the mec2-1 strain (AID 157). The settings on record: S. cerevisiae mec2-1 strain, stronger effect = higher value. Put shortly: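 Each compound was tested on mec2-1 yeast, a strain altered in DNA damage repair or cell cycle control. Growth inhibition is reported relative to vehicle.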
A short description of assay [3]: NCI Yeast Anticancer Drug Screen. Data for the sgs1 mgt1 strain (AID 161).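 Further: 0% = growth of cultures given vehicle only.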 Particulars: S. cerevisiae sgs1 mgt1 strain, stronger effect = higher value. Put shortly:
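Genetically altered yeast, compound exposure, growth inhibition relative to vehicle.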

Assay [4] in a line: NCI Yeast Anticancer Drug Screen. Data for the cln2 rad14 strain (AID 165).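 Further: 0% = growth equal to vehicle treated cultures.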 Particulars: S. cerevisiae cln2 rad14 strain, stronger effect = higher value. Summed up:
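Test compounds were added to cln2 rad14 yeast cultures; inhibition of growth was then determined by comparison with vehicle treatment.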

The nature of assay [5]: NCI Yeast Anticancer Drug Screen. Data for the bub3 strain (AID 167). Particulars: S. cerevisiae bub3 mutant strain, stronger effect = higher value. Put shortly:
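Screening used yeast with an engineered genetic alteration affecting cell cycle control. Compound-exposed cultures were compared with vehicle cultures, and reduced growth was taken as inhibition.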

Assay [6] in a line: NCI Yeast Anticancer Drug Screen. Data for the mlh1 rad18 strain (AID 175). Particulars: S. cerevisiae mlh1 rad18 strain growth inhibition, stronger effect = higher value. Summed up:
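Inhibition values reflect reduced growth of mutant yeast versus vehicle-treated controls following compound exposure; the mutations affect DNA damage repair.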

Setting [7] is: at 5.0 µM (retest, dose inferred, filed as 0.5).
Setting [8] is: at 50.0 µM (retest, dose inferred, filed as 5.0).

As to `CCCCCCCCCc1ccc(O)c(Cl)c1`, the growth inhibition in assay [1] (setting [7]) is -28%; in assay [1] (setting [8]), 94% (active); in assay [1] (at 50.0 µM), 99.7% (active); in assay [2] (setting [7]) it was -3%; in assay [2] (setting [8]) it was 90% (active); in assay [2] (at 50.0 µM), 99.8% (active). In addition, the growth inhibition is -2% in assay [3] (setting [7]); 99% (active) in assay [3] (setting [8]); 99.2% (active) in assay [3] (at 50.0 µM); -12% in assay [4] (setting [7]); 97% (active) in assay [4] (setting [8]); 99.5% (active) in assay [4] (at 50.0 µM). Also, the growth inhibition is -1% in assay [5] (setting [7]); 86% (active) in assay [5] (setting [8]); 99.4% (active) in assay [5] (at 50.0 µM); -9% in assay [6] (setting [7]); 99% (active) in assay [6] (setting [8]); 99.5% (active) in assay [6] (at 50.0 µM).
Turning to `O=C(O)/C=C/CCC1SCC2NC(=O)NC21` (stereo not given), the growth inhibition in assay [1] (setting [7]) was 96% (active); in assay [1] (setting [8]), 96% (active); in assay [1] (at 50.0 µM), 80.3% (active); in assay [2] (setting [7]), 98% (active); in assay [2] (setting [8]) it was 97% (active); in assay [2] (at 50.0 µM), 84.2% (active). The growth inhibition is 96% (active) in assay [3] (setting [7]); 96% (active) in assay [3] (setting [8]); 88.3% (active) in assay [3] (at 50.0 µM); 94% (active) in assay [4] (setting [7]); 95% (active) in assay [4] (setting [8]); 84% (active) in assay [4] (at 50.0 µM). Further, the growth inhibition in assay [5] (setting [7]) was 97% (active); in assay [5] (setting [8]), 97% (active); in assay [5] (at 50.0 µM), 87.5% (active); in assay [6] (setting [7]) it was 96% (active); in assay [6] (setting [8]) it was 96% (active); in assay [6] (at 50.0 µM) it was 83% (active).
As to `NC(=S)N/N=C/c1cn(CCCl)c2ccccc12`, the growth inhibition in assay [1] (setting [7]) was 7%; in assay [1] (setting [8]), 30%; in assay [1] (at 50.0 µM) it was 57.5%; in assay [2] (setting [7]) it was -49%; in assay [2] (setting [8]), 49%; in assay [2] (at 50.0 µM) it was 19.8%. Further, the growth inhibition in assay [3] (setting [7]) is -17%; in assay [3] (setting [8]), 63%; in assay [3] (at 50.0 µM) it was 62.9%; in assay [4] (setting [7]), 2%; in assay [4] (setting [8]) it was 59%; in assay [4] (at 50.0 µM) it was 42.9%. Moreover, the growth inhibition in assay [5] (setting [7]) was -11%; in assay [5] (setting [8]), 56%; in assay [5] (at 50.0 µM), 24.1%; in assay [6] (setting [7]) it was -32%; in assay [6] (setting [8]) it was 35%; in assay [6] (at 50.0 µM), 45.9%.
For `Oc1ccc(C/C=C/c2ccccc2)cc1O`, the growth inhibition in assay [1] (setting [7]) was 3%; in assay [1] (setting [8]), 98% (active); in assay [1] (at 50.0 µM), 56.8%; in assay [2] (setting [7]) it was 4%; in assay [2] (setting [8]), 99% (active); in assay [2] (at 50.0 µM) it was 99.1% (active). The growth inhibition was 13% in assay [3] (setting [7]); 99% (active) in assay [3] (setting [8]); 47.8% in assay [3] (at 50.0 µM); -7% in assay [4] (setting [7]); 98% (active) in assay [4] (setting [8]); 98.8% (active) in assay [4] (at 50.0 µM). In addition, the growth inhibition is -1% in assay [5] (setting [7]); 98% (active) in assay [5] (setting [8]); 99.2% (active) in assay [5] (at 50.0 µM); 9% in assay [6] (setting [7]); 98% (active) in assay [6] (setting [8]); 99.2% (active) in assay [6] (at 50.0 µM).
Consider `C#CCOC(=O)Nc1nc2ccc(SC#N)cc2s1`, for which the growth inhibition in assay [1] (setting [7]) is 9%; in assay [1] (setting [8]), 90% (active); in assay [1] (at 50.0 µM), 97.8% (active); in assay [2] (setting [7]), -5%; in assay [2] (setting [8]) it was 87% (active); in assay [2] (at 50.0 µM), 96.8% (active). Further, the growth inhibition in assay [3] (setting [7]) is 3%; in assay [3] (setting [8]), 98% (active); in assay [3] (at 50.0 µM) it was 97.7% (active); in assay [4] (setting [7]) it was 0%; in assay [4] (setting [8]) it was 92% (active); in assay [4] (at 50.0 µM), 96.4% (active). The growth inhibition in assay [5] (setting [7]) was 14%; in assay [5] (setting [8]), 90% (active); in assay [5] (at 50.0 µM), 97.6% (active); in assay [6] (setting [7]), 4%; in assay [6] (setting [8]), 96% (active); in assay [6] (at 50.0 µM) it was 97.2% (active).
Consider `CCOC(=O)c1nnc2cc(-c3ccccc3)nn2c1-c1ccccc1`, for which the growth inhibition in assay [1] (setting [7]) was 65%; in assay [1] (setting [8]) it was 85% (active); in assay [1] (at 50.0 µM), 51.1%; in assay [2] (setting [7]) it was 35%; in assay [2] (setting [8]) it was 66%; in assay [2] (at 50.0 µM) it was 21.8%. For the same compound, the growth inhibition was 48% in assay [3] (setting [7]); 80% (active) in assay [3] (setting [8]); 75.2% (active) in assay [3] (at 50.0 µM); 25% in assay [4] (setting [7]); 38% in assay [4] (setting [8]); 41.4% in assay [4] (at 50.0 µM). Besides, the growth inhibition in assay [5] (setting [7]) is 45%; in assay [5] (setting [8]), 70% (active); in assay [5] (at 50.0 µM) it was 65.9%; in assay [6] (setting [7]), 61%; in assay [6] (setting [8]), 90% (active); in assay [6] (at 50.0 µM) it was 38.6%.
Regarding `O=C(O)CCCCCCCCCC[S+](CCO)CCO`, the growth inhibition in assay [1] (setting [7]) is -2%; in assay [1] (setting [8]), 31%; in assay [1] (at 50.0 µM), 43.2%; in assay [2] (setting [7]), 3%; in assay [2] (setting [8]), 29%; in assay [2] (at 50.0 µM), 26.4%. In addition, the growth inhibition in assay [3] (setting [7]) is 2%; in assay [3] (setting [8]) it was 50%; in assay [3] (at 50.0 µM), 62.1%; in assay [4] (setting [7]), 20%; in assay [4] (setting [8]) it was 12%; in assay [4] (at 50.0 µM) it was 67.5%. Also, the growth inhibition in assay [5] (setting [7]) was 3%; in assay [5] (setting [8]), 12%; in assay [5] (at 50.0 µM), 37.4%; in assay [6] (setting [7]), 1%; in assay [6] (setting [8]) it was 44%; in assay [6] (at 50.0 µM), 34.5%.
Take `Cc1nc(Cl)nc(N)c1[N+](=O)[O-]`: the growth inhibition is 2% in assay [1] (setting [7]); 44% in assay [1] (setting [8]); 53.8% in assay [1] (at 50.0 µM); 8% in assay [2] (setting [7]); 55% in assay [2] (setting [8]); 44.1% in assay [2] (at 50.0 µM). The growth inhibition in assay [3] (setting [7]) is 3%; in assay [3] (setting [8]) it was 30%; in assay [3] (at 50.0 µM), 24.8%; in assay [4] (setting [7]), -3%; in assay [4] (setting [8]) it was 19%; in assay [4] (at 50.0 µM), 10.8%. Further, the growth inhibition in assay [5] (setting [7]) is -6%; in assay [5] (setting [8]), 31%; in assay [5] (at 50.0 µM) it was 22.9%; in assay [6] (setting [7]), 6%; in assay [6] (setting [8]), 41%; in assay [6] (at 50.0 µM) it was 45.1%.
As for `Oc1ccccc1N=CC1CCCCC1`, the growth inhibition in assay [1] (setting [7]) is -61%; in assay [1] (setting [8]), 40%; in assay [1] (at 50.0 µM), 69%; in assay [2] (setting [7]) it was -27%; in assay [2] (setting [8]), -24%; in assay [2] (at 50.0 µM), 37.1%. Further, the growth inhibition in assay [3] (setting [7]) was -33%; in assay [3] (setting [8]) it was -23%; in assay [3] (at 50.0 µM), 28.4%; in assay [4] (setting [7]), -53%; in assay [4] (setting [8]), -31%; in assay [4] (at 50.0 µM), 17%. For the same compound, the growth inhibition in assay [5] (setting [7]) was 9%; in assay [5] (setting [8]), 46%; in assay [5] (at 50.0 µM), 74% (active); in assay [6] (setting [7]), -32%; in assay [6] (setting [8]), 20%; in assay [6] (at 50.0 µM), 66.2%.
For the compound `CCC(C)(C)NCCCCCNc1cc(OC)cc2cccnc12`, the growth inhibition in assay [1] (setting [7]) was -2%; in assay [1] (setting [8]), 67%; in assay [1] (at 50.0 µM), 76.2% (active); in assay [2] (setting [7]) it was -5%; in assay [2] (setting [8]) it was 0%; in assay [2] (at 50.0 µM), 40.2%. Besides, the growth inhibition in assay [3] (setting [7]) was 4%; in assay [3] (setting [8]), 22%; in assay [3] (at 50.0 µM), 56.4%; in assay [4] (setting [7]) it was 0%; in assay [4] (setting [8]), 9%; in assay [4] (at 50.0 µM), 21.4%. Further, the growth inhibition in assay [5] (setting [7]) is 6%; in assay [5] (setting [8]), 36%; in assay [5] (at 50.0 µM), 79% (active); in assay [6] (setting [7]), 2%; in assay [6] (setting [8]), 16%; in assay [6] (at 50.0 µM) it was 68.8%.
